Laboratory results reported in ChEMBL document CHEMBL4513216, “Probing the Open Global Health Chemical Diversity Library for Multistage-Active Starting Points for Next-Generation Antimalarials” (ACS Infect Dis, 2020).
The campaign covered roughly 69,000 compounds. About 8,600 (12%) showed an effect of 50% or more. Only a selection was taken, and strong results are over-represented in it overall.

The compounds below were run on Plasmodium berghei (assay: Screen against P. berghei liver stage (PbLuc), transformed with Luciferase, at 10uM). Conditions: tested at 10 uM.
Assay type: functional, HepG2

SMILES | INHIBITION
CC(=O)N1CC[C@@H]2CN(Cc3ccncc3)S(=O)(=O)[C@@H]2CC1 | -10.5%
Cc1ccccc1C1(C(=O)NCCN2CCCC2)CCOCC1 | 44.8%
COCC1CN(C(=O)COc2ccccc2C)Cc2ncn(C)c21 (stereo not given) | -9.42%
CSCCC(NC(N)=O)C(=O)NCc1cnn(-c2ccccc2)c1 (stereo not given) | 29.8%
Cc1n[nH]c(C2CN(C(=O)c3cc4c(s3)CCCC4)CCO2)n1 (stereo not given) | -1.14%
O=C(NCCS(=O)(=O)N1CCN(c2ncccn2)CC1)c1ccccc1 | -101%
COc1ccccc1COCC(O)CN(C)Cc1cccc(Cl)c1 (stereo not given) | 24.6%
CN1CCOC(CNCc2ccc(OCc3ccccn3)cc2)C1 (stereo not given) | -38.7%
COc1ccccc1CN(Cc1nc(C)no1)C1CC1 | 17.4%
COc1cccc(CC2CCCN2CC(N)=O)c1 (stereo not given) | 35%
Cc1cc(C)n(-c2ccc3nnc(C)n3n2)n1 | -14.9%
Cn1c(NCC(O)c2ccc(F)c(F)c2)c(C#N)c(=O)n(C)c1=O (stereo not given) | -52.5%
CN1CCN(C(=O)Cc2ccc(F)cc2)Cc2cccnc21 | -69.9%
CCn1ccc(-c2cc(C(=O)O)n3nc(C(F)(F)F)c(Br)c3n2)n1 | 11.2%
CCNC(=O)NC(=O)C(C)Nc1ccccc1OCCOC (stereo not given) | 29.8%
CC(=O)Nc1nc(C2CCN(C(=O)c3cccnc3)CC2)cs1 | 60.8%
CCOC1COC2(CCN(Cc3ccco3)CC2)C1 (stereo not given) | -2.35%
CN1[C@@H]2CC[C@H]1CN(c1nc(-c3ccncc3)nc3c1cnn3C)CC2 | 71.3%
CCCn1c(NCCc2ccccc2)nc2c(C)nn(C)c2c1=O | 64.8%
Cc1ccccc1-c1cncc(C2CCN(C)CC2)n1 | 38.1%
COCC1c2nnn(C)c2CCN1C(=O)c1ccc(OC)c(F)c1 (stereo not given) | 44.8%
CCOc1cccc(CNc2cnn(CC(C)C)c2CC)c1 | 39.5%
CCS(=O)(=O)N1C[C@H]2CN(CC3CC3)C(=O)[C@H]2C1 | -12.2%
Cc1ccc2c(c1)c(C)cc(=O)n2CCCN | -17%
CCCC(C)C(=O)N1CCC(n2cccc2C(=O)OC)CC1 (stereo not given) | 12.2%
COCCN(CC1CC1)c1nc(CCN)nc2sc(C)c(C)c12 | 65.3%
COC(=O)CNC(=O)CCc1cc(Cl)cs1 | 36.3%
CCCc1cncnc1N1CCC(NCc2ccncc2)CC1 | 49.1%

SMILES | INHIBITION
CCOC(=O)Cn1c(=O)nc(N)c2c(-c3ccc(OC)cc3)csc21 | 18.3%
CCCOc1cc(C)ccc1NC(=O)NCCNC(C)=O | 1.06%
Cc1cccc(C(C)NCC2CCS(=O)(=O)CC2)c1 (stereo not given) | 64.4%
O=C(c1cnccn1)N1CC[C@H]2[C@@H]1CCC(=O)N2c1cccnc1 | 22.9%
CN1CCN(C(=O)c2ccc3c(c2)[nH]c(=O)n3C2CCCC2)CC1 | 58.2%
O=C(NCC1CCCN(C(=O)NCCc2ccccc2)C1)c1ccco1 (stereo not given) | 59.1%
COCCC1(CNC(=O)Nc2ccc(-n3nccn3)cc2)CCC1 | -23.3%
COc1cccc2c1ccn2CCNC(=O)CCNc1ncccn1 | 38.5%
CC(C)n1[nH]c(=O)c2c1NC(=O)CC2c1cccc(O)c1 (stereo not given) | -47%
Cc1cc(C2CCCN2C(=O)c2cc3c(s2)CCC3)no1 (stereo not given) | 15.3%
Cc1cccc(CN2CCN(C(=O)c3cc(C4CC4)[nH]n3)CC2)c1 | -24.2%
Cc1cnccc1CN(C)C(=O)C(C)(C)NC(=O)c1cccs1 | 37.9%
Cc1ccc(CN2Cc3nnn(C)c3C(COCc3ccccn3)C2)s1 (stereo not given) | -37.9%
O=C(O)c1c(-c2cncnc2)ncc2c1CCN(CC1CCOC1)C2 (stereo not given) | 43%
CN1CCCc2ccc(S(=O)(=O)NC(=O)C3CC=CC3)cc21 | 75.4%
CCN(CC1CC1)C(=O)NCc1nnc2n1CCC2 | 45.3%
Cn1ccc(C(=O)N2CCC(Cc3ccc4ncccc4c3)CC2)n1 | 28.1%
c1cnn(CC2CCCCN2c2ncnc3sccc23)c1 (stereo not given) | 18.2%
CN(C)c1ncc(-c2cccc(F)c2)c(C2CNCCO2)n1 (stereo not given) | 8.72%
CCCC(=O)N1CC[C@@H]2[C@H](CC1)N(Cc1cccc(C)n1)CCS2(=O)=O | 57.1%
Cc1ccc2c(c1)CN(CC(=O)NCCc1ccc(F)cc1)CC(C)O2 (stereo not given) | -46.4%
COCCn1cc(CCC(=O)Nc2c(C)nn(C)c2C)c2ccccc21 | 39.4%
Cc1ccc(C(=O)NS(C)(=O)=O)cc1-n1cccc1 | 5.23%
CNc1ncccc1CN1CCCCC1c1cc(C)n2ccnc2n1 (stereo not given) | 13%
CC(C)(C)c1nnc(CN2CCOC(Cn3cccn3)C2)o1 (stereo not given) | 59.7%
Cc1c(NC(C)C(C)C)cccc1C(=O)NCc1nccn1C (stereo not given) | 57.4%
Cc1ccc(N2CCC3(CN(Cc4cccs4)CCC3(F)F)C2)nn1 (stereo not given) | 61.3%
